Methyltransferases – Primary Screen for Target Class Profiling of Small Molecule Inhibitors of Methyltransferases. purified enzyme, MTase-Glo SAH luminescence; hits give low values. hit rate 3.9% among 25,000. calls only at 40 µM; call rule not given here
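Each enzyme was assayed with SAM and its substrate. SAH formation detected by MTase-Glo luminescence; single-point 40 uM screen[…].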
An asterisk follows results filed as active; i = inactive; + = active, no number; ! = a repeat was not active. The sample as a whole holds a higher share of hits than the screen did. % is scaled to controls: 0 for no effect and ±100 for the full control effect.

SMILES	Methyltransferases
CCOC(=O)c1cnc2ccc(-c3cncc(NS(=O)(=O)c4ccccc4)c3)cn12	+
CC1=CC(=O)CC(C)(C)[C@@]1(O)CC[C@@H](C)O[C@@H]1O[C@H](CO)[C@@H](O)[C@H](O)[C@H]1O	i
COc1cc2nc(N3CCCCC3)nc(NC3CCN(C)CC3)c2cc1OC	+!
O=c1[nH]c2ccc(S(=O)(=O)N3CCN(c4ccc(F)cc4)CC3)cc2[nH]1	i
OCC(O)c1cc2n(n1)CCN(Cc1ccccc1Cn1cccn1)C2 (stereo not drawn)	i
O=C(c1ccsc1)N1CCC2(CC1)CN(C1CCC1)CC2CO (stereo not drawn)	i
C=Cc1ccc(Cn2nc3n(CCC)c(=O)c4ccc(C(=O)NCC(C)C)cc4n3c2=O)cc1	i
CNC(=O)c1cc2n(n1)CC(C)(C(=O)NC1CCCCCC1)N(C)C2=O (stereo not drawn)	i
CC(=O)C1CCC2(C)C3=C(CCC12C)C1(C)CCC(=O)C(C)(C)C1CC3 (stereo not drawn)	i
O=C(O)c1cc(-c2cccc(CO)c2)cc(S(=O)(=O)NC2CCCC2)c1	i
Cc1cc(C)cc(N2C(=O)c3cc(C(C)(C)C)nn3CC2(C)C(=O)NC2CCCCC2)c1 (stereo not drawn)	i
CCCn1c(=O)c2ccccc2n2c(=O)n(CC(=O)Nc3ccc4c(c3)OCO4)nc12	i
C=C1C(=O)OC2/C=C(\C)CC/C=C(\C)CC(OC(C)=O)C12 (stereo not drawn)	i
O=C(c1ccncc1)N1CCC(Nc2cccnc2)C1 (stereo not drawn)	i
COc1ccc(/C=C/C(=O)Nc2ccccc2C(=O)O)cc1OC	i
O=C(COc1ccc(F)cc1)N1CCCCC1c1nc(-c2cnccn2)n[nH]1 (stereo not drawn)	i
O=C1CC(C(=O)Nc2cccc(Cl)c2)n2ncnc2N1 (stereo not drawn)	i
O=C(Cn1ccc2cc(S(=O)(=O)N3CCCCC3)ccc21)NCc1cccc(F)c1	i
COc1ccc(OC)c2c1cc1n2CC(C)(C(=O)NC2CCCCC2)N(Cc2cccnc2)C1=O (stereo not drawn)	+
Cc1ccc(CN2C(=O)c3cc(-c4ccco4)nn3CC2(C)C(=O)NC2CCCCCC2)cc1 (stereo not drawn)	i
C=C(C(=O)O)[C@@H]1CC[C@@]2(C)CC[C@H](O)[C@@]2(C(C)=O)C1	+
OC[C@H]1O[C@@H](n2cnc3c(NC4CCCCC4)ncnc32)[C@H](O)[C@@H]1O	i
CC(C)Cn1c(=O)c2ccccc2n2c(=O)n(CC(=O)Nc3cccc(F)c3)nc12	i
Cc1cc(NC(=O)c2cccc(NC(=O)/C=C/CN(C)C)c2)ccc1Nc1nccc(-c2cccnc2)n1	+
COc1ccc(Cn2c(=O)c3ccccc3n3c(-c4ccc(Cl)cc4)nnc23)cc1	i
SMILES	Methyltransferases
CCn1cc(-c2ccc(Cl)cc2)cc1C(=O)N1CCN(c2ccccn2)CC1	i
CCOc1ccccc1CNC(=O)c1cc2n(n1)CC(C)(C(=O)NCc1ccc(C)cc1)N(C)C2=O (stereo not drawn)	i
COc1cc2c(Oc3ccc(NC(=O)C4(C(=O)Nc5ccc(F)cc5)CC4)cc3F)ccnc2cc1OCCCN1CCOCC1	i
CCc1ccc(CN2C(=O)c3cc(-c4ccco4)nn3CC2(C)C(=O)NCCC(C)C)cc1 (stereo not drawn)	i
Cc1nc(CN(C)c2ncnc3ccc(-c4ccc5c(c4)OCO5)cc23)cs1	+
COc1ccc(N2C(=O)c3cc4ccc(OC)cc4n3CC2(C)C(=O)NC2CCCCC2)c(OC)c1 (stereo not drawn)	i
O=C(CCn1ccc2cc(S(=O)(=O)N3CCCCC3)ccc21)NCCc1ccccc1	i
Cc1cnc(-c2ccccc2)n1C1CCN(S(=O)(=O)c2cccc(F)c2)CC1	i
C=C1C(=O)OC2/C=C(\C)CC/C=C(\C=O)C(OC)C(OC(=O)C(C)CC)C12 (stereo not drawn)	+
C[C@]12CC[C@@H]3c4ccc(O)c(O)c4CC[C@H]3[C@@H]1CCC2=O	+
CCCc1cc(C(=O)N2CCc3c(nc(-c4cccnc4)[nH]c3=O)C2)n[nH]1	i
CNS(=O)(=O)CC1CCC(N(C)c2ncnc3[nH]ccc23)CC1 (stereo not drawn)	+
Cc1c(Cl)cccc1N1C(=O)c2cc3sccc3n2CC1(C)C(=O)NC1CCCCCC1 (stereo not drawn)	i
CC(C)CCn1c(=O)c2ccccc2n2c(SCC(=O)Nc3ccc4c(c3)OCO4)nnc12	i
Cc1ccc(-c2cc3c(ccn3C)c(C(=O)NCc3cccnc3)n2)cn1	i
Cc1cccc(NC(=O)CSc2nnc3[nH]c(=O)c(C(C)(C)C)nn23)c1	i
Cc1cc(C)c(S(=O)(=O)NCCc2n[nH]c(Cc3ccc(F)cc3)n2)cc1C	i
O=S(=O)(Nc1cc(Cl)c(Oc2cnc3ccccc3c2)c(Cl)c1)c1ccc(Cl)cc1Cl	+
Nc1ncnc2c1nc(N)n2[C@@H]1O[C@H](CO)[C@@H](O)[C@H]1O	i
O=C(NCCCCN1CCN(c2cccc(Cl)c2Cl)CC1)c1cc2ccccc2s1	i
CCNc1ncnc2sc3c(c12)CCN(C(=O)COC)C3	i
COc1cc2c(cc1-c1c(C)noc1C)ncc1[nH]c(=O)n([C@H](C)c3ccccn3)c12	+!

High-throughput results (PubChem)
